Records with an inconclusive call do not appear. A number with no mark means an inactive call. Activity calls are given as the source filed them. Calls come from the whole dose curve; as a rule, active = well fitted curve in the direction sought with a large enough effect; inconclusive = small, poorly fitted or top-dose-only effect, or another doubt; inactive = no such curve, though single readings can be large; an effect the other way counts as inactive or inconclusive.

Test [1] has as its target Cellular tumor antigen p53 (Homo sapiens) (UniProt P04637). Briefly: Primary qHTS for small molecule compounds that upregulate eGFP-tagged delta133p53alpha (in N-terminal) cells. (AID 2060322).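 For activation: cells pre-induced with doxycycline then dosed without doxycycline; series mostly up to about 56 µM; 0% = DMSO vehicle and 100% = reference activator.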 Note: nearly all actives have a fitted effect of over 75% in size. Note: potency is the fitted concentration of half-maximal effect. As to conditions: NCI-H358 eGFP-delta133p53alpha fluorescence, 24 h; activation: stronger effect = higher value. Summed up:
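NCI-H358 cells pre-induced 24 h with 10 ng/ml doxycycline for eGFP-delta133p53alpha, plated dox-free and exposed 24 h at 37C to titrated compounds. Fixed, Hoechst-stained; gated GFP peak intensity by laser scanning cytometry, normalized to DMSO (0%) and 57.5 uM 5-azacytidine (100%).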
For orientation: qHTS replaces the single test concentration by a dilution series.

The target of test [2] is Aldehyde dehydrogenase, mitochondrial (Homo sapiens) (UniProt P05091). As to the kind of experiment: qHTS for Inhibitors of the Aldehyde Dehydrogenase Family (ALDH2) Primary screen (AID 2061308).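 Note: plate controls were vehicle for no effect and reference inhibitor for full effect; nearly all actives have a fitted effect of over 55% in size.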
Test [3] deals with Retinaldehyde dehydrogenase 3 (Homo sapiens) (UniProt P47895). Briefly: qHTS for Inhibitors of the Aldehyde Dehydrogenase Family (ALDH1A3) Primary screen (AID 2061315).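 Note: plate controls were DMSO vehicle for no effect and reference inhibitor for full effect.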

Sequence of Cellular tumor antigen p53 (Homo sapiens) (P04637 whole entry, looked up): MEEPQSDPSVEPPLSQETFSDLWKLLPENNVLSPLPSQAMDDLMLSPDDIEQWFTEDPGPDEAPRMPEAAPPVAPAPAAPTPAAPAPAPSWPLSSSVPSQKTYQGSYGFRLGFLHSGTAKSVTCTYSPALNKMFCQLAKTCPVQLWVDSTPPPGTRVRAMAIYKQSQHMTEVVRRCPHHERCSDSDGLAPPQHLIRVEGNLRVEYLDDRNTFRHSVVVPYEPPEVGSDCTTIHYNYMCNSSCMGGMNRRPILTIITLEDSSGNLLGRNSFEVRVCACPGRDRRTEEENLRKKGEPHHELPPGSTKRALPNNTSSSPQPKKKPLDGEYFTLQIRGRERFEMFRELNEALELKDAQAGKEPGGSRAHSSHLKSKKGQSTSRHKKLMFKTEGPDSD

For `C=C(C)C(C)C1OC23CC4(CO2)C(CCC2C5(C)CCC(OC6OCC(O)C(OC7OC(CO)C(O)C(OC8OCC(O)C(O)C8O)C7O)C6OC6OC(CO)C(O)C6O)C(C)(C)C5CCC24C)C3C(C)(O)C1OC(C)=O` (stereo not given), the activation in test [1] is -19.8%. The Potency entry in test [2] and in test [3] was “inactive” in each case.

`CC(=O)O[C@@H]1[C@H](O[C@@H]2OC[C@](O)(CO)[C@H]2O)[C@@H](O[C@@H]2O[C@@H](C)[C@H](O)[C@@H](O[C@@H]3O[C@H](CO)[C@@H](O)[C@H](O)[C@H]3O)[C@H]2O)[C@H](OC(=O)[C@]23CCC(C)(C)C[C@H]2C2=CCC4[C@@]5(C)C[C@H](O)[C@H](O[C@@H]6O[C@H](C(=O)O)[C@@H](O)[C@H](O)[C@H]6O)[C@@](C)(C(=O)O)C5CC[C@@]4(C)[C@]2(C)CC3)O[C@@H]1C` (stereo not given in full): in test [1], the activation was -16.8%. The activity change, negative = inhibition in test [2] is 3.67% [at 11.2 µM]; in test [3] it was -13.4% [at 11.2 µM].

Regarding `C/C=C(/C)C(=O)OC1CC(C)(C)CC2C3=CCC4C5(C)CCC(O[C@@H]6O[C@H](C(=O)O)[C@@H](O)[C@H](O)[C@H]6O[C@@H]6O[C@H](CO)[C@H](O)[C@H](O[C@@H]7OC[C@H](O)[C@H](O)[C@H]7O[C@@H]7O[C@H](CO)[C@@H](O)[C@H](O)[C@H]7O)[C@H]6O)C(C)(C)C5CCC4(C)C3(C)C(O)C(O)C12CO` (stereo not given in full), in test [1], the activation was 0.893%. The figures for the activity change, negative = inhibition in test [2] and in test [3] were -0.94% [at 11.2 µM] and -6.72% [at 11.2 µM], respectively.

Take `C=C1CC[C@@]2(OC1)O[C@H]1CC3[C@@H]4CC=C5C[C@@H](O)C[C@@H](O[C@@H]6OC[C@H](O)[C@H](O)[C@H]6O[C@@H]6O[C@@H](C)[C@H](O)[C@@H](O)[C@H]6O)[C@]5(C)C4CC[C@]3(C)[C@H]1[C@@H]2C` (stereo not given in full): the activation in test [1] is -26%. The Potency result in test [2] and in test [3] was “inactive” throughout.

Turning to `CC1=C[C@H]2[C@@H](CC1=O)[C@H](C)C[C@H](O)[C@H]2C(C)C`, the activation in test [1] was 10.7%. Further, the Potency entry in test [2] and in test [3] was “inactive” in each case.

For `COc1c(C)c(OCC(O)C(C)(C)O)cc2c1CNC2=O` (stereo not given), the activation in test [1] is -1.79%. Also, the Potency result in test [2] and in test [3] was “inactive” throughout.

Turning to `CC1OC(O[C@@H]2[C@@H](O)[C@H](OC(=O)[C@]34CCC(C)(C)C[C@H]3C3=CCC5[C@@]6(C)CC[C@H](O[C@@H]7O[C@H](C(=O)O)[C@@H](O)[C@H](O[C@@H]8OC[C@@H](O)[C@H](O)[C@H]8O)[C@H]7O[C@@H]7O[C@H](CO)[C@H](O)[C@H](O)[C@H]7O)[C@@](C)(C=O)C6CC[C@@]5(C)[C@]3(C)C[C@H]4O)O[C@H](C)[C@@H]2OC2OC(C)C(OC3OCC(O)C(O)C3O)C(O)C2O)C(O)C(O)C1O` (stereo not given in full), the activation in test [1] is -3.57%. Moreover, the activity change, negative = inhibition in test [2] is 9.81% [at 11.2 µM]; in test [3], 5.21% [at 11.2 µM].

`C#Cc1cnc2[nH]c(=O)n(C(CC)CC)c2n1`: the activation in test [1] was -4.77%. In addition, the Potency result in test [2] and in test [3] was “inactive” throughout.

On to `C/C=C(/C)C(=O)OC1CC(C)(C)CC2C3=CCC4C5(C)CCC(OC6OC(C)C(OC7OC(C(=O)O)C(O)C(OC8OC(CO)C(O)C(O)C8OC8OC(CO)C(O)C(O)C8O)C7O)C(O)C6O)C(C)(C)C5CCC4(C)C3(C)C(OC(=O)/C=C/C=C/C=C/CCC)C(OC(C)=O)C12CO` (stereo not given), for which the activation in test [1] was 14.5%. The results for the activity change, negative = inhibition in test [2] and in test [3] were 6.9% [at 11.2 µM] and 9.07% [at 11.2 µM], respectively.

On to `O=C(O)/C=C/c1ccc(-c2ccc(O)c(C34CC5CC(CC(C5)C3)C4)c2)cc1`, for which the Potency in test [1] was 26.9 µM (active). Moreover, the Potency result in test [2] and in test [3] was “inactive” in each case.

Turning to `COc1ccc(-n2c(SCC#N)nc3sc4c(c3c2=O)CCCC4)cc1`, the activation in test [1] is -16.1%. Also, the Potency entry in test [2] and in test [3] was “inactive” in each case.

Consider `COC1=CC(=O)O/C1=C(/OC)[C@@H]1O[C@H]1c1ccccc1`, for which, in test [1], the activation is -3.05%. Besides, the Potency result in test [2] and in test [3] was “inactive” throughout.

Take `CCCCCCCOc1cc2c(cc1/C(C)=C/c1ccc(C(=O)O)cc1)C(C)(C)CCS2(=O)=O`: in test [1], the activation was 3%. In addition, the Potency entry in test [2] and in test [3] was “inactive” throughout.

As for `C=CC(C)(C)C12CC3C(=O)NC(Cc4cnc[nH]4)C(=O)N3C1Nc1ccccc12` (stereo not given), the activation in test [1] was 13.4%. Besides, the Potency result in test [2] and in test [3] was “inactive” in each case.

For `COc1cc(C)c(C(=O)O[C@H]2[C@@H](OC(C)=O)[C@H](n3ccc(=O)[nH]c3=O)O[C@@H]2CO)c(OC)c1`, the activation in test [1] was -10.7%. Also, the Potency result in test [2] and in test [3] was “inactive” in each case.

For the compound `COc1cc(NC(=O)Nc2cccc(CNC(=O)O[C@H]3CCOC3)c2)ccc1-c1cnco1`, the activation in test [1] is 7.14%. The Potency entry in test [2] and in test [3] was “inactive” throughout.

Regarding `CC1=CC(=O)[C@]2(O[C@@H]3O[C@@H](C)[C@H](O)[C@@H](O)[C@H]3OC(=O)/C=C/c3ccccc3)C=CO[C@@H](O[C@@H]3O[C@H](CO)[C@@H](O)[C@H](O)[C@H]3O)[C@H]12`, the activation in test [1] was 3.05%. In addition, the Potency result in test [2] and in test [3] was “inactive” in each case.

Take `CC1(C)CCC[C@@]2(C)[C@H]1[C@H](O)C=C(CO)[C@]2(O)CO`: in test [1], the activation was -1.53%. The Potency entry in test [2] and in test [3] was “inactive” each time.

Take `COc1cccc(NCCC2(c3ccccc3)CC(C)(C)OC(C)(C)C2)c1`: in test [1], the Potency was 21.7 µM (active). The Potency result in test [2] and in test [3] was “inactive” in each case.

For the compound `COc1cc(/C=C/C(=O)OC2CC3CCC2(C)C3(C)C)ccc1O` (stereo not given), the activation in test [1] was -14.5%. Besides, the Potency entry in test [2] and in test [3] was “inactive” throughout.
